Screening data (PubChem)
15-hLO-2 inh = inhibitors of human 15-lipoxygenase 2 (ALOX15B); O15296; purified 15hLO-2, xylenol orange hydroperoxide absorbance; Potency, µM (highest dose often 57.1 µM), for inactives: at the highest dose activity change, negative = inhibition, most hits filed as inhibitors; 110,000 tested, 0.56% active; further: nearly all actives have a fitted effect of over 60% in size
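Purified human 15hLO-2 (50 nM final) preincubated with compounds 15 min at room temperature in 25 mM Hepes pH 7.5, 0.01% Triton X-100, then 45 uM arachidonic acid added for 90 min; hydroperoxide detected via ferrous/xylenol orange, 573/405 nm absorbance ratio.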
12-hLO inh = blocks human 12-lipoxygenase activity. P18054. purified 12-hLO, xylenol orange hydroperoxide absorbance. Potency, µM (series often up to 57.1 µM), for the others: at the highest dose activity change, negative = inhibition, most hits filed as inhibitors. 150,000 tested, 0.12% active. AID 1452; further: nearly all actives have a fitted effect of over 55% in size
Target sequence (P18054 whole entry, looked up): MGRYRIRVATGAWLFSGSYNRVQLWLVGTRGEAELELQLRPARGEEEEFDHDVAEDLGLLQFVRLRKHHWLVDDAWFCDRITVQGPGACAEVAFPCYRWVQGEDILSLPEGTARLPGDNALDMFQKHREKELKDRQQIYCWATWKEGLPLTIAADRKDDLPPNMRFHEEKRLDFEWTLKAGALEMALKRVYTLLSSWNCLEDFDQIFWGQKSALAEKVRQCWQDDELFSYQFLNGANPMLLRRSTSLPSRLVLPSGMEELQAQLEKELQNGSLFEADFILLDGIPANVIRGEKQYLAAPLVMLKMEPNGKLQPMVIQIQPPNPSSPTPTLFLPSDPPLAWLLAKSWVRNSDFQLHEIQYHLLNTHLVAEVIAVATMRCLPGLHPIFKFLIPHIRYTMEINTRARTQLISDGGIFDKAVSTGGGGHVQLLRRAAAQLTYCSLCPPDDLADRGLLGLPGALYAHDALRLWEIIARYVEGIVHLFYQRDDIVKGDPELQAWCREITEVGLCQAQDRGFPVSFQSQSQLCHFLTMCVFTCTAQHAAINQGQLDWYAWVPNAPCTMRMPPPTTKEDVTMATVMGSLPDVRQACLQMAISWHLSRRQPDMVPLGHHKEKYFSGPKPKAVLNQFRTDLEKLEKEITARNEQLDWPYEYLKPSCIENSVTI
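150 nM 12hLO, 25 mM Hepes pH 7.0 + 0.01% Triton X-100; cpd preinc 15 min RT; 40 uM arachidonic acid, 30 min RT; Fe-XO 30 min; A573/A405 ratio as read-out.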
* = called active by the depositor; ? = inconclusive; · = no result shown; [ ] = dose if it differs, or a comment. Shown is part of a subset that was picked to be rich in hits. The call rests on the fitted dose curve; in most records, active means well fitted curve in the direction sought with a large enough effect; inconclusive means small, poorly fitted or top-dose-only effect, or another doubt; inactive means no such curve, though single readings can be large; an effect the other way counts as inactive or inconclusive. On the % scale 0 is the no-effect control and ±100 the full control effect; potency means the concentration at half of the fitted maximal effect.

SMILES	15-hLO-2 inh	12-hLO inh
Nc1c(C(=O)Nc2nc3ccccc3s2)sc2nc(-c3cccs3)ccc12	13µM*	-9%
CN(Cc1ccco1)c1ncncc1-c1ccc2c(c1)OCO2	-6%	·
O=C1c2cccc(O)c2C(=O)c2c(O[C@@H]3O[C@H](CO)[C@@H](O)[C@H](O)[C@@H]3O)cccc21	10%[11.4 µM]	-6%[11.4 µM]
Cc1ccccc1C(=O)NC(=S)Nc1sc2c(c1C#N)CCC(C)C2 (stereo not given)	25µM*	?
O=C(Nc1nc(-c2cc3ccccc3oc2=O)cs1)c1ccc(Br)o1	?	20µM*
Cc1cccc(NC(=O)CN2C(=O)S/C(=C\c3cc(C)n(C)c3C)C2=O)c1	·	0%
Cc1ccccc1OCCCN1C(=O)C(=O)c2cccc(C)c21	25µM*	?
O=C(NC(=S)Nc1ccc(Oc2ccc(Cl)cc2)cc1)c1ccccc1	?	13µM*
CN(C)c1ccc(-c2cncnc2NCCN2CCOCC2)cc1	-22%	·
Oc1cc(CN2COc3ccccc32)c(O)cc1CNC1CCCCC1	3.2µM*	10%[11.4 µM]
COC(=O)[C@@H]1C[C@H]1[C@@H](N)c1ccccc1	17%	-3%
COc1cc(-c2ccc(N=Nc3ccc4c(S(=O)(=O)O)cc(S(=O)(=O)O)c(N)c4c3O)c(OC)c2)ccc1N=Nc1ccc2c(S(=O)(=O)O)cc(S(=O)(=O)O)c(N)c2c1O	25µM*	-6%
Cc1c(C(=O)NC(=S)Nc2ccc(NC(=O)c3cccs3)cc2)oc2ccccc12	7.9µM*	?
COc1ccccc1C(=O)NC(=S)Nc1ccc(N2CCCC2)cc1	·	-1%
Cc1cc(C)nc(Nc2ccc(N3CCOCC3)cc2)n1	-5%	-1%
CCC(Cl)CC(Cl)C(Cl)C(Cl)C(Cl)C(C)Cl (stereo not given)	2%	-3%
Clc1ccccc1-c1ccc2ncnc(NCCN3CCOCC3)c2c1	55%	·
CCN(c1cccc(C)c1)S(=O)(=O)c1ccc(O)c(C(=O)O)c1	·	-2%
O=c1c(-c2cc(F)cc(F)c2)nc2cnc(N3CCNCC3)nc2n1CCc1ccccc1	42%	4%
N#C/C(=C/c1ccc(N2CCOCC2)o1)c1ccc(Cl)cc1	10µM*	?
C/C=C(/C(=C/C)c1ccc(O)cc1)c1ccc(O)cc1	16µM*	?
COc1ccc(-c2cc(C(=O)N/N=C/c3ccc(OC)c(OC)c3)[nH]n2)cc1	·	-4%
CC(C)(C)c1nn(-c2ccccc2)c2[nH]c(=O)c(CNc3ccc4c(c3)OCCO4)cc12	-6%	-11%
Cc1ccc(CNc2ccc(N3CCOCC3)cc2)s1	16µM*	?
Nc1ccc(O)cc1C(=O)OCC(=O)c1ccc(C2CCCCC2)cc1	·	-6%
SMILES	15-hLO-2 inh	12-hLO inh
CC1=NOC(=O)/C1=C\c1ccc(-c2cccc(Cl)c2)o1	2.5µM*	-26%
COc1ccc(-n2c(=O)c(CCc3ccccc3)nc3cnc(OC)nc32)cc1	0%	·
COc1ccc(C(=O)N/N=C/c2cc3ccccc3[nH]c2=S)cc1	?	18µM*
COc1ccc(/C=C2\CCCC3C2=NC(=S)NC3c2ccc(OC)cc2)cc1 (stereo not given)	·	14µM*
O=C(NC(=S)Nc1ccc(S(=O)(=O)N2CCCCC2)cc1)c1cccs1	·	4%
CC(=O)c1sc2nc(-c3cccs3)ccc2c1N	?	-23%
Oc1cc(O)cc(/C=C/c2ccc(O)c(O)c2)c1	4.5µM*	?
O=C(NC(=S)Nc1ccc(S(=O)(=O)NC2CCCCC2)cc1)c1cccs1	·	5µM*
CCc1ccc2c(c1)C(C)=CC(C)(C)N2	?	-14%
COc1cccc(C(=O)NC(=S)Nc2ccc(N3CCCC3)cc2)c1	13µM*	16µM*
O=C1/C(=C/c2ccc(N3CCOCC3)o2)SC(=Nc2ccccc2)N1CCc1c[nH]c2ccccc12	4µM*	?
Cc1cc(C)nc(SCc2nc3nc(C)cc(C)n3c2Br)n1	4%	-8%
Cc1ccc(C(=O)/C=C\Nc2ccc(C)c(C)c2)cc1	·	-19%
Cc1ccc(N/C=C/C(=O)c2ccc(C)cc2)cc1	0%	2µM*
O=C(O)c1ccccc1NS(=O)(=O)c1cccc2ccccc12	·	-10%
O=C(NCCO)c1ccc(-n2c(=O)c(=O)[nH]c3ccccc32)cc1	·	0%
O=c1c(-c2cccs2)nc2cnc(N3CCNCC3)nc2n1C1CC1	-5%	·
Oc1ccc(-c2nc(-c3ccc(O)c(O)c3)cs2)cc1	4µM*	5µM*
CCCC/C=C/C(NC(=O)c1ccco1)c1ccccc1 (stereo not given)	1%	-2%
O=C(OCc1ccccc1)[C@@H]1COC(c2ccc(Br)cc2)=N1	14%[0.0915 µM]	0%[0.00818 µM]
C#C[C@]1(O)CCC2C3CCC4=Cc5oncc5C[C@@]4(C)C3CC[C@@]21C (stereo not given in full)	-12%	-8%
CN(C)c1ccc(N/C=C/C(=O)c2ccccc2)cc1	?	-21%
O=C(NCCCCN1CCCC1)c1ccc(Cc2nc3ccccc3[nH]2)cc1	·	-1%
CC(C)c1ccc(O)c(N)c1	5µM*	?
Cc1cc(O)c2c(c1O)C(=O)c1c(O)cc(C)c(O)c1C2=O	15%	-9%
SMILES	15-hLO-2 inh	12-hLO inh
COc1ccc2c3c(cccc13)N(C)N=C2C	2.5µM*	?
O=C(CSc1ccccc1C(=O)NCc1ccccc1)NC12CC3CC(CC(C3)C1)C2	·	1%
N#Cc1c(Sc2ncc(C(F)(F)F)cc2Cl)nsc1C/C=N\OCc1ccccc1Br	13µM*	-13%
CSc1nc(N)c2ncn([C@@H]3O[C@@H](COP(=O)(O)OP(=O)(O)OP(=O)(O)O)[C@@H](O)[C@H]3O)c2n1	9%	-3%
Cc1cc(C)c(S(=O)(=O)Nc2ccccc2C(=O)O)cc1C	·	1%
COc1cccc(-c2nc(NC3CCNCC3)c3ccccc3n2)c1	50%	·
CSCCOC(=O)C1=C(C)Nc2ccc(C)cc2S1	5µM*	-17%
CC(C)(C)c1ccc(-c2nc(C=O)c3ccccn23)cc1	-8%	-15%
O=C(/C=C/c1ccccc1)NC(=S)Nc1ccc(N2CCOCC2)c(Cl)c1	-12%	-10%
COc1cc(O)c2c(O)c3c(c4c2c1[C@@]1(C4)C(C)=CCCC1(C)C)[C@H](O)[C@@]1(O)CC(=O)C(C(N)=O)=C(O)[C@]1(O)C3=O	?	-28%[11.4 µM]
CCOC(=O)C1=C(C)Nc2ccc(C)cc2S1	4µM*	?
C/C=C/c1ccc(O)c(OC)c1	-18%	-1%
CCc1nnc(NS(=O)(=O)c2ccc(NC(=S)NC(=O)/C=C/c3ccc(OC)cc3)cc2)s1	·	-2%
Cc1ccc(S(=O)(=O)COCCN2CCN(S(=O)(=O)c3ccc(C)cc3)CCC2=O)cc1	4%[0.0915 µM]	-1%[0.00818 µM]
Cc1nc2cnc(N(C)C)nc2n(C2CC2)c1=O	-5%	·
CCCCCS(=O)(=O)CCCCCCCCCCn1c(-c2ccc(O)cc2)c(C)c2cc(O)ccc21	-26%	-10%
COC(=O)c1ccc(NC(=O)CN2C(=O)CCC2=O)cc1	-5%	-4%
COc1ccc(/C=C/C(=O)NC(=S)NCCc2ccc(OC)c(OC)c2)cc1	-29%	2%
CC(=O)Nc1ccc(N2CCN(C(=O)c3cccs3)CC2)cc1	-5%	-4%
O=C(O)c1cc(O)c2c(c1)[C@H]([C@H]1c3cc(C(=O)O)cc(O)c3C(=O)c3c(O[C@@H]4OC(CO)C(O)C(O)C4O)cccc31)c1cccc(O[C@@H]3OC(CO)C(O)C(O)C3O)c1C2=O (stereo not given in full)	10µM*	-3%
